For 38 molecules, outcome and AC50 results are on record in PubChem BioAssay (EPA / NIEHS).

The source made the active and inactive calls. How the source made its calls: active means hit-call score of the fitted dose curve at least 0.9, where 1 is the maximum; inactive means score below 0.9.

As a reminder, the AC50 is the concentration at which the activity in the assay is half-maximal.

The nature of one assay: ATG_ERE_CIS: Attagene CIS-FACTORIAL HepG2 Assay for Estrogen Response Element (ERE) (AID 2282940). Conditions: HepG2 ERE cis-reporter, Attagene RNA transcript; actives raise or lower the signal. The essentials:
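After a 24 h chemical treatment, RNA from reporter-transfected HepG2 cells is reverse-transcribed, PCR-amplified and fluorescently labelled. Fragments separated by capillary electrophoresis give reporter signal; DMSO serves as negative control.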
For `CC1(C)O[C@@H]2[C@@H](CO[C@@]3(COS(N)(=O)=O)OC(C)(C)O[C@@H]23)O1`, the outcome was inactive.
On to `Brc1ccc(Br)c(Br)c1`, for which the result was inactive.
Still for that read-out and setting: under `CC(C)(CO)[C@@H](O)C(=O)NCCC(=O)O` stands “inactive”.

A further assay in a line: ATG_Ets_CIS: Attagene CIS-FACTORIAL HepG2 Assay for human Erythroblast Transformation Specific (ETS) (AID 2282941). Conditions: HepG2 ETS cis-reporter transcription, actives raise or lower the signal. The method, boiled down: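 Multiplexed reporter transcript profiling: HepG2, 24 h treatment, total RNA to cDNA, PCR, 6-FAM labelling, HpaI cut, capillary electrophoresis. Gain- or loss-of-signal fitted against DMSO.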
On to `CCOC(=O)CC(C)O` (stereo unspecified), for which the result was inactive.
Still for that read-out and setting: for `CCCC(=O)OCCc1ccccc1` the value was “inactive”.
As to `CC1(C)O[C@@H]2[C@@H](CO[C@@]3(COS(N)(=O)=O)OC(C)(C)O[C@@H]23)O1`, the outcome was inactive.
Still for that read-out and setting: for `[Cl][Au]([Cl])[Cl]` the value was “inactive”; for `CCCCCC(C=O)=Cc1ccccc1`, “inactive”; for `C=CC(C)C#N` (stereo unspecified), “inactive”.
For the molecule `C[C@H]1O[C@@H](O[C@H]2[C@@H](O)C[C@H](O[C@H]3[C@@H](O)C[C@H](O[C@H]4CC[C@@]5(C)[C@H](CC[C@@H]6[C@@H]5C[C@@H](O)[C@]5(C)[C@@H](C7=CC(=O)OC7)CC[C@]65O)C4)O[C@@H]3C)O[C@@H]2C)C[C@H](O)[C@@H]1O`, the AC50 was 145 nM (active).
Take `ClC(c1ccccc1)(c1ccccc1)c1ccccc1`: the call was inactive.
The same measure, in the same setting: for `O=c1c(O)c(-c2ccc(O)cc2)oc2cc(O)cc(O)c12` the value was “inactive”.
Same read-out and setting: for `CN1CCOCC1` the value was “inactive”; for `CC/C=C\CC/C=C/CO`, “inactive”; for `CS(=O)(=O)c1ccc(C2=C(c3ccccc3)C(=O)OC2)cc1`, “inactive”.
The same measure, in the same setting: for `CC1C2CC(CC2C2CCCC(O)C2)C1(C)C` (stereo unspecified) the value was “inactive”.
Turning to `COC(=O)Nc1ccc(Cl)c(Cl)c1`, the call was inactive.
Consider `CC(O)C1CCCCC1` (stereo unspecified), for which the result was inactive.
`Oc1c(Cl)cc(Cl)c(Cl)c1Cc1c(O)c(Cl)cc(Cl)c1Cl`: the AC50 was 878 nM (active).
As for `N#Cc1ccc(CC(=O)c2cccc(C(F)(F)F)c2)cc1`, the call was inactive.
For `COS(=O)(=O)O`, the call was inactive.
In the case of `CCCCCCOC(=O)CCC`, the call was inactive.
For the molecule `COC(C)(C)CCCC(C)CC=O` (stereo unspecified), the call was inactive.
As to `CSCCC=O`, the molecule was called inactive.
Same read-out and setting: under `Brc1ccc(Br)c(Br)c1` stands “inactive”; under `Cc1cc(C)nc(NS(=O)(=O)c2ccc(N)cc2)n1`, “inactive”.
Same read-out and setting: for `CCOCCOCCOCC` the value was “inactive”; for `C=C1C[C@]23C[C@@]1(O)CC[C@H]2[C@@]12C=C[C@H](O)[C@@](C)(C(=O)O1)[C@H]2[C@@H]3C(=O)O`, “inactive”.
Consider `OCc1cccc(Oc2ccccc2)c1`, for which the molecule was called inactive.
Same read-out and setting: for `C=CCN(CC=C)CC=C` the value was “inactive”; for `CC(C)(N=C=O)c1cccc(C(C)(C)N=C=O)c1`, “inactive”.
Same read-out and setting: under `C[Si]1(C)O[Si](C)(C)O[Si](C)(C)O1` stands “inactive”; under `CCOc1ccccc1O`, “inactive”; under `Cc1cc(=O)oc2cc(N(C)C)ccc12`, “inactive”.
On the same count and under the same terms, for `CCCCOCC` the value was “inactive”; for `C1CCCCC1`, “inactive”; for `CC1=CC[C@@]23C[C@@H]1C(C)(C)[C@@H]2CC[C@H]3C`, “inactive”.
As to `O=C1NC2NC(=O)NC2N1` (stereo unspecified), the outcome was inactive.
For the molecule `Nc1ccc(NCCO)c([N+](=O)[O-])c1`, the outcome was inactive.
As to `CC(C)(CO)[C@@H](O)C(=O)NCCC(=O)O`, the molecule was classed as inactive.
Turning to `C[Si](C)(C)O[Si](C)(C)C`, the molecule was classed as inactive.
